From the OligoGym collection

These sequences were tested against IPO9 (assay: pooled miR-30 sensor sort-seq; sequence = guide strand). Conditions: shRNA.
Note: reference of the scale not given here.

Sequence | sensor-assay potency score (higher = more potent)
TATAGGAGAATGTATCATCATC | -0.789
TTGTATTTCGTACTACTGTTGT | -0.494
TAATCTGTTCTTCAGCAGCCGC | -1.2
TATTGTTTCAAGATGACTGATG | -0.429
TTGTCATCTGCATTGATGCCAT | -0.517
TTACAGAGTGCCACAGAGCTGA | -0.313
TTGCTTTCCATGCTTGCTGTGA | -0.476
TTATCGATTCTCTCAACCCATT | -1.16
TTTGCTTATCGATTCTCTCAAC | -1.05
TTTTTGGCTGACTTAGAGCGGG | -0.902
TTCTAGCTGAGTGTGCACCAGA | -0.519

These sequences were tested against IQCF1 in the same assay as above. Conditions: shRNA.

Sequence | sensor-assay potency score (higher = more potent)
TTGAGCACCTGGCAATAGCGTC | -1.02
TTCTTCAGAATCTTGGACAGTA | 0.482
TTGGCTGTGACTCTGTACTGGC | -0.0836
ATACACTCTGTCACAATGCAAG | -1.11
TAGCCTCTGCCTTTGACTCTGC | -0.296
TGGAGTTTTAGCCTCTGCCTTT | -0.954
TTTCTCATTGGCATTGTCCACT | -0.377
TTGTCCACTGTCTGTGTCTCAA | -0.831
TACCGTATCTTTGTCAGAGAGC | -0.874
TTTGAGGGTTCCTTCGTCTTTT | -0.864
ATCTTTGTCAGAGAGCTTCTTT | 0.163
TTGATCTTGGTGGCTACCGTAT | -0.916

These sequences were tested against IQCJ in the same assay as above. Conditions: shRNA.

Sequence | sensor-assay potency score (higher = more potent)
TAGAGAAGAATCACCTTCCTTC | 0.583
TCTCTGAGGAGACAGAGGGTGG | -1.51
TCGCTGAATGATTTTCACCTTT | -0.759
TTCCATCATTAACTTGTTCTAG | -0.41
ATATTTTCCATCATTAACTTGT | 0.105
TAGAGGATTCTGCAATCTTTTC | -1.5
TTGAGAGTATGTATGAACCCAG | 0.0169
TTTTCCATCATTAACTTGTTCT | -0.253
TCCATCATTAACTTGTTCTAGA | -0.697
TCGGAGAAGGTGTTCATGCTGA | -0.401
TTCTCTGAGGAGACAGAGGGTG | -0.857

What follows are sequences tested against IREB2 in the same assay as above. Conditions: shRNA.

Sequence | sensor-assay potency score (higher = more potent)
TCAACTGTAAGATCTGTCGGAC | 0.203
TTTTCTTCAAAAACCACTCTTG | -0.106
TAAAGTAAGAGAAACTGGCAGA | -0.195
TTTAGATACATCGAAGAACTTC | -0.321
TGTCACAGCAACTCTATCCTGA | 0.64
TTCATCATCATTTACATCCATG | -0.574
